The whole screen tested about 2,100 compounds, of which about 770 (37%) were called active.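 Rule for the calls: active = by-eye trace score of 1 for enhancers or -1 for inhibitors, so actives lie on both sides (some results past the limit were not filed as active); inactive = score 0, or 3 fluorescent, or 4 baseline rise.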 The list shows a part of the results.

G protein-activated inward rectifier potassium channel 2 (Homo sapiens) + G protein-activated inward rectifier potassium channel 1 (Homo sapiens), sequence (P48051 whole entry, looked up): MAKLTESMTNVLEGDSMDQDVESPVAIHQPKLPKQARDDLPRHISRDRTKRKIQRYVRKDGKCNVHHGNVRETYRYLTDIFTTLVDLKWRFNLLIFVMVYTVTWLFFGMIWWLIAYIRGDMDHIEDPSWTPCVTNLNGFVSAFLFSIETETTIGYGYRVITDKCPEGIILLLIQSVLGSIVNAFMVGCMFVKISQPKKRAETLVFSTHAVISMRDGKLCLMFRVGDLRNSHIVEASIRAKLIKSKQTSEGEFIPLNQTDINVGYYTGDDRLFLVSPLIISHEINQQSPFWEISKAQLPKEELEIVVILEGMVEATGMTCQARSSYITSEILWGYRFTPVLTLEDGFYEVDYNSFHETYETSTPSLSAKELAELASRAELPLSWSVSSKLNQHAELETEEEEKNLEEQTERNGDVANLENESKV
G protein-activated inward rectifier potassium channel 2 (Homo sapiens) + G protein-activated inward rectifier potassium channel 1 (Homo sapiens), sequence (P48549 whole entry, looked up): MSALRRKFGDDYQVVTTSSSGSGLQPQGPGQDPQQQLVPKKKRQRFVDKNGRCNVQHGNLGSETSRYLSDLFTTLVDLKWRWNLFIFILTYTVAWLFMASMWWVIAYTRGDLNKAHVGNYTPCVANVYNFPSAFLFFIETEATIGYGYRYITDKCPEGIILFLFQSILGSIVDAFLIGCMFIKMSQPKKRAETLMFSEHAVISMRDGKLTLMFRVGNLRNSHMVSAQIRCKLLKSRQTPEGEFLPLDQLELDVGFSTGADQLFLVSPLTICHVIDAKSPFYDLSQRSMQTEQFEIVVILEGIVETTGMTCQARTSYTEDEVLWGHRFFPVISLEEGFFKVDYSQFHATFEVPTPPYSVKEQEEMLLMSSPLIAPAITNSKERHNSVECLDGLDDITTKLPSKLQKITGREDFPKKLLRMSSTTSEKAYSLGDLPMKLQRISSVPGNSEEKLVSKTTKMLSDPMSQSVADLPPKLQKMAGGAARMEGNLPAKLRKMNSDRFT

The assay has as its target G protein-activated inward rectifier potassium channel 2 (Homo sapiens) + G protein-activated inward rectifier potassium channel 1 (Homo sapiens) (UniProt P48051+P48549). Nature of the assay: GIRK1/2 thallium flux modulators, retest, confirmation, cell-based, HEK293 rmGlu8/hGIRK1/2, FluoZin-2 (AID 623911). Particulars: HEK293 rmGlu8/hGIRK1/2, thallium flux FluoZin-2; actives lie on both sides; glutamate co-added at its EC20 level.
Consider `O=C(COc1ccccc1F)NC1CCN(Cc2ccccc2)CC1`, for which the manual score was 0 (inactive).

`Cc1cc(C(=O)CSc2nnc(-c3ccncc3)n2-c2ccccc2)c(C)n1C`: the manual score is 0 (inactive).

In the case of `CCc1cc(-c2n[nH]c(C)c2-c2nc3ccccc3n2C)c(O)c(CN2CCN(C)CC2)c1O`, the manual score is -1 (active).

Consider `CCn1c(O)c(N=NC(=O)CNc2cccc(C)c2)c2ccccc21`, for which the manual score is 0 (inactive).

With `N#Cc1c(N2CCN(C(=O)c3ccccc3)CC2)nc(-c2ccccc2)c2c1CCCC2`, the manual score was 0 (inactive).

For `COc1cccc(NC(=O)CC2COc3ccccc3O2)c1` (stereo unspecified), the manual score is 1 (active).

For `O=c1[nH]c(CS(=O)(=O)c2ccccc2)nc2ccccc12`, the manual score was 0 (inactive).

For `O=S(=O)(Nc1nc(-c2sccc2Cl)cs1)c1cc(Cl)ccc1Cl`, the manual score is 0 (inactive).

As to `O=C(NC(=S)NCC1COc2ccccc2O1)c1ccccc1` (stereo unspecified), the manual score was 0 (inactive).

Regarding `Cc1cc(C)nc(N(C#N)Cc2ccc(Br)cc2)n1`, the manual score is -1 (active).

On to `COc1ccccc1C(=O)NNC(=S)NC(=O)c1sc2ccccc2c1Cl`, for which the manual score was 0.5 (inactive).

For `COc1ccccc1N(C)S(=O)(=O)c1ccc(C(=O)N(CC(N)=O)C(C)C)cc1`, the manual score is 0 (inactive).

With `CCN(CC)C(=O)CSc1nc2ccccc2c(=O)n1-c1ccccc1OC`, the manual score is 0 (inactive).

Turning to `Cc1nn(CC(=O)Nc2ccc(Cl)c(S(=O)(=O)N(C)C)c2)c(C)c1[N+](=O)[O-]`, the manual score was 1 (active).

As for `CC(C)n1c(-c2ccc(C(C)(C)C)cc2)n[nH]c1=S`, the manual score is 0 (inactive).

For the compound `N#CCSc1nc2ccc(N3CCOCC3)cc2c(=O)n1CCc1ccccc1`, the manual score was 0 (inactive).

Turning to `CC(/C=N/n1c(-c2ccco2)n[nH]c1=S)=C\c1ccccc1`, the manual score is 0 (inactive).

As for `O=c1c2ccccc2c(C=NCc2ccccn2)c(O)n1-c1ccccc1`, the manual score was 0 (inactive).

`O=C(NC(=S)Nc1nc2c(ccc3ccccc32)s1)c1cccs1`: the manual score is 0.5 (inactive).

Take `CCOC(=O)C(C)Sc1nc2c(cnn2-c2ccc(C)cc2)c(=O)[nH]1` (stereo unspecified): the manual score is 0 (inactive).

As to `C=CCNc1nc(N2CCCC2)nc2ccccc12`, the manual score is -1 (active).

On to `Cc1ccc(-c2cc(-c3ccccc3)[nH]c(=S)c2C#N)cc1`, for which the manual score was 1 (active).

Take `CNC(=S)N1CCN(c2ccc(OC)cc2)CC1`: the manual score was 0 (inactive).

Consider `Clc1ccccc1-c1nn2c(COc3ccccc3)nnc2s1`, for which the manual score was 0 (inactive).

Consider `CC1Oc2ccccc2C=C1/C=N/NC(=O)c1ccccc1` (stereo unspecified), for which the manual score was 0 (inactive).

In the case of `CCOC(=O)c1ccc(NC(=S)NC2CCCC2)cc1`, the manual score is 1 (active).

Turning to `CCOC(=O)C(CC)Sc1nnc2cc(C)c3ccccc3n12` (stereo unspecified), the manual score was 0 (inactive).

Turning to `CCCn1c(SC(C(=O)Nc2cc(C)ccc2OC)c2ccccc2)nc2ccccc2c1=O` (stereo unspecified), the manual score was 0 (inactive).

Regarding `CCOc1ccc(-c2nc(-c3cccnc3)no2)cc1OCC`, the manual score was 0 (inactive).

In the case of `COc1ccc(CN(C)CC(=O)NC(=O)NCc2ccccc2)cc1OC`, the manual score is 0 (inactive).

For the compound `CCc1cc(C(=O)NNC(=S)Nc2cccc(C)c2)cs1`, the manual score was 1 (active).

As to `CC1CC(C)CN(C(=S)Nc2ccc(SC(F)F)cc2)C1` (stereo unspecified), the manual score is 1 (active).

As to `COc1cc(/C=C2/SC(=S)NC2=O)ccc1OS(=O)(=O)c1ccc(C)cc1`, the manual score was 0 (inactive).

Regarding `COc1cc(C)nc(N(Cc2ccccc2)S(=O)(=O)c2ccccc2)n1`, the manual score was -1 (active).

`Cc1oc(-c2ccccc2F)nc1CS(=O)(=O)CC(=O)NCCN(C)C1CCCCC1`: the manual score was -1 (active).

With `COc1cccc(/C=N/n2c(=S)n(C)c3ccccc32)c1OC`, the manual score was 0 (inactive).

For `CCOC(=O)c1sc2ncnc(NCc3ccco3)c2c1C`, the manual score was 1 (active).

On to `COc1ccc(OCC(=O)NC(=S)Nc2ccc(N3CCOCC3)c(Cl)c2)cc1`, for which the manual score was 0 (inactive).

For the compound `Cc1cccc(S(=O)(=O)NC(Cc2c[nH]c3ccccc23)C(=O)O)c1` (stereo unspecified), the manual score was 0 (inactive).

Turning to `CSC1=N/C(=C\c2ccc(Br)o2)C(=O)S1`, the manual score was 0 (inactive).

As to `COc1ccc(C(C)N2CC34C=CC(O3)C(C(=O)OCC(C)C)C4C2=O)cc1` (stereo unspecified), the manual score was 0 (inactive).

For the compound `OCCCN=c1cc(-c2ccccc2)oc2ccc(Cl)cc12`, the manual score was -1 (active).

`Cc1noc(C)c1CSc1nc2ccccc2c(=O)n1-c1ccc(F)cc1F`: the manual score is 0 (inactive).

As to `O=C(CSc1nnc2ccccn12)Nc1nsc(-c2ccccc2)n1`, the manual score is 0 (inactive).

As to `O=C(CSc1nc2ccccc2[nH]1)NC1CCCc2ccccc21` (stereo unspecified), the manual score is 0 (inactive).

Regarding `CCCSc1nnc(Nc2ccccc2C)s1`, the manual score was 1 (active).

Turning to `COC(=O)c1ccccc1NC(=S)NC(NC(=O)c1ccccc1[N+](=O)[O-])C(Cl)(Cl)Cl` (stereo unspecified), the manual score was 0 (inactive).

Consider `CC(=C/c1ccccc1)/C=N/n1c(-c2ccco2)n[nH]c1=S`, for which the manual score was 0 (inactive).

For `Cc1ccccc1-c1nc(CN2CCC(C(=O)NCc3ccco3)CC2)c(C)o1`, the manual score was -1 (active).

With `CC1=C(C)C(c2ccccc2)NC(=S)N1` (stereo unspecified), the manual score was 0 (inactive).

As to `CCCCCCCCc1nc(=S)[nH][nH]1`, the manual score was 0.5 (inactive).

For the compound `CCOC(=O)N1CCN(C(=O)c2oc3ccc(S(=O)(=O)N4CC(C)CC(C)C4)cc3c2C)CC1` (stereo unspecified), the manual score was -1 (active).

In the case of `O=C1CN(C(=O)CSc2nc3cc(Cl)ccc3c(=O)n2Cc2ccccc2)c2ccccc2N1`, the manual score was 1 (active).

On to `Fc1ccc2nc(Nc3nc4c(F)cc(F)cc4s3)sc2c1`, for which the manual score was 0 (inactive).

In the case of `CCN=c1scc(-c2ccco2)n1/N=C/c1ccc(O)cc1`, the manual score is 0 (inactive).

Take `CCOC(=O)c1cccc(NC(=O)CSc2nnc(-c3cccnc3)n2C)c1`: the manual score was 0 (inactive).

Consider `FC(F)(F)c1cccc(N2CCN(C(=S)NC3CCCCC3)CC2)c1`, for which the manual score is 0 (inactive).

Consider `CCOc1ccccc1N1CCN(C(=S)NC(=O)C23CC4CC(CC(C4)C2)C3)CC1`, for which the manual score was 0 (inactive).

On to `COc1ccc2nc(NC(=S)N(C)C)sc2c1`, for which the manual score is 1 (active).

Take `Cc1ccc(C(=O)NNC(=S)NC(=O)c2ccc(Cl)cc2)cc1`: the manual score was 1 (active).

As to `COC(=O)c1c(NC(=O)CSc2nnc(-c3cccnc3)n2Cc2ccco2)sc(C)c1C`, the manual score is -0.5 (inactive).

Turning to `Cc1ccc(C)c(OCC(O)CN2C(C)CCCC2C)c1` (stereo unspecified), the manual score was -1 (active).

For `C=CCNC(=S)Nc1sc2c(c1C(=O)OCC)CC(C)(CC)OC2` (stereo unspecified), the manual score is 1 (active).

Consider `CCNC(=S)N/N=C(\C)c1ccc(Cl)s1`, for which the manual score is 0 (inactive).

As to `COc1cccc(CNCCNC(=O)c2ccco2)c1OC`, the manual score was 0 (inactive).

With `Cc1cccc(OCC(O)Cn2c(=N)n(CCN3CCCCC3)c3ccccc32)c1` (stereo unspecified), the manual score is -1 (active).

The values are drawn from PubChem BioAssay AID623911 (Vanderbilt High Throughput Screening Facility, 2012).
